Eight molecules from PubChem BioAssay (NCI) can be followed below.

Where “and” joins values, the source holds several entries; their conditions need not be identical. Equal entries are not always repeated. Compounds without any hit were thinned out: in the full panel of roughly 83,000, 20% have a hit.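 Single-dose data. Exposure time 48 hours. Values below 10 considered active.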 Calls of active or inactive are those of the source.

Test in all cases: NCI-60 one-dose screen, 48 h (100 = growth as untreated, 0 = no growth, -100 = all killed)
Assay [1] deals with NCI-H23 lung. To be noted: 10 µM unless noted.
Assay [2] relates to NCI-H226 lung. The conditions noted are these: 10 µM unless noted.
The subject of assay [3] is NCI-H322M lung. The conditions noted are these: 10 µM unless noted.
For assay [4], the system named is HOP-62 NSCLC. The conditions noted are these: 10 µM unless noted.
Assay [5] deals with NCI-H460 lung. To be noted: 10 µM unless noted.
Assay [6] deals with HOP-92 NSCLC. The conditions noted are these: 10 µM.
Assay [7] concerns NCI-H522 lung. To be noted: 10 µM unless noted.
Assay [8] concerns A549/ATCC NSCLC. To be noted: 10 µM unless noted.
Assay [9] deals with 786-0 renal. The conditions noted are these: 10 µM unless noted.
For assay [10], the system named is COLO 205 colon. The conditions noted are these: 10 µM unless noted.
The subject of assay [11] is DU-145 prostate. The conditions noted are these: 10 µM unless noted.
Assay [12] has as its system K-562 leukemia. The conditions noted are these: 10 µM unless noted.
For assay [13], the system named is MALME-3M melanoma. To be noted: 10 µM unless noted.
The subject of assay [14] is MDA-MB-231 breast. The conditions noted are these: 10 µM unless noted.
Assay [15] relates to RXF 393 renal. To be noted: 10 µM unless noted.
Assay [16] has as its system SF-268 CNS. To be noted: 10 µM unless noted.
Assay [17] deals with SF-295 CNS. The conditions noted are these: 10 µM unless noted.
The subject of assay [18] is SF-539 CNS. The conditions noted are these: 10 µM unless noted.
The test system of assay [19] is UACC-257 melanoma. To be noted: 10 µM unless noted.
The subject of assay [20] is M14 melanoma. The conditions noted are these: 10 µM unless noted.

As for `COc1cccc2c1cc([N+](=O)[O-])c1c(C(=O)O)cc3c(c12)OCO3`, the growth in assay [1] is 56.4% (inactive) and 93% (inactive); in [2], 79.8% (inactive) and 107% (inactive); in assay [3], 50.4% (inactive) and 99% (inactive); in assay [4], 82.4% (inactive) and 101% (inactive); in assay [5], 33.5% (inactive) and 106% (inactive); in assay [6], 84% (inactive). Also, the growth in [7] is 35% (inactive) and 63.9% (inactive); in assay [8] it was 76.6% (inactive) and 116% (inactive); in assay [9], 77.3% (inactive) and 98.8% (inactive); in [10], -25.3% (active) and -56.5% (active); in [11] it was 15.6% (inactive) and 118% (inactive); in assay [12], 73.5% (inactive) and 67.8% (inactive). Also, the growth was 106% (inactive) and 98.7% (inactive) in [13]; 88.4% (inactive) and 106% (inactive) in assay [14]; 49.1% (inactive) and 101% (inactive) in assay [15]; 45.9% (inactive) and 113% (inactive) in [16]; 44.9% (inactive) and 90.4% (inactive) in assay [17]; 71.9% (inactive) and 90% (inactive) in assay [18]. Also, the growth in assay [19] was 97.7% (inactive) and 111% (inactive); in assay [20] it was 84.5% (inactive) and 99% (inactive).

For `CC(=O)O[C@H]1C[C@@H]2OC3C=C(C)CCC3(C)[C@@]1(C)[C@@]21CO1` (some centres undefined), the growth in assay [1] was -32.5% (active) and -10.8% (active); in assay [2] it was -24.8% (active); in [3] it was -19.5% (active); in [4], 17% (inactive) and -10.8% (active); in assay [5] it was 0.408% (active) and -3.28% (active); in assay [6] it was -21.3% (active) and -15.3% (active). Moreover, the growth was -46.4% (active) and -45.1% (active) in assay [7]; -9.42% (active) and -20.5% (active) in assay [8]; -15.6% (active) and -10.8% (active) in assay [9]; -61.6% (active) and -70.2% (active) in [10]; -10.8% (active) and -37.3% (active) in assay [11]; 3.64% (active) and -17.5% (active) in assay [12]. Besides, the growth in [13] is -35.1% (active) and -36% (active); in [14] it was -12.8% (active) and -34.4% (active); in [15] it was -21.4% (active) and -34.9% (active); in assay [16], 1.16% (active) and -20.3% (active); in assay [17], -26.1% (active) and 0.436% (active); in assay [18], -24.5% (active) and -26.6% (active). Also, the growth in assay [19] was -26% (active) and -33.7% (active); in assay [20] it was -81.2% (active) and -64.8% (active).

In the case of `COc1ccccc1/C=C(/C)[N+](=O)[O-]`, the growth in assay [1] was 88.3% (inactive) and 90.8% (inactive); in assay [2], 100% (inactive) and 105% (inactive); in assay [3], 92.7% (inactive) and 92.2% (inactive); in assay [4], 109% (inactive) and 83.1% (inactive); in [5] it was 87.3% (inactive) and 107% (inactive); in assay [6], 96.5% (inactive). The growth in [7] is 50% (inactive) and 84.5% (inactive); in [8], 93.3% (inactive) and 76.9% (inactive); in assay [9], 82.2% (inactive) and 101% (inactive); in assay [10] it was 67.4% (inactive) and 106% (inactive); in assay [11], 27.7% (inactive) and 107% (inactive); in assay [12], 39.9% (inactive) and 97.5% (inactive). For the same molecule, the growth in assay [13] was 72.8% (inactive) and 89.3% (inactive); in [14], 70% (inactive) and 105% (inactive); in assay [15], -1.25% (active) and 116% (inactive); in assay [16] it was 80.5% (inactive) and 99.1% (inactive); in [17] it was 102% (inactive) and 94.6% (inactive); in assay [18], 88% (inactive) and 96.8% (inactive). Further, the growth in assay [19] is 80.9% (inactive) and 75% (inactive); in assay [20] it was 79.2% (inactive) and 95% (inactive).

Turning to `C[C@]12CC[C@H](O)CC1=CC[C@@H]1[C@@H]2CC[C@]2(C)C(=O)CC[C@@H]12`, the growth in assay [1] is 96% (inactive); in [2], 102% (inactive); in assay [3], 91% (inactive); in assay [4], 96.4% (inactive); in assay [5], 108% (inactive); in assay [7] it was 48% (inactive). Further, the growth in [8] is 106% (inactive); in [9], 92.6% (inactive); in assay [10], 93.4% (inactive); in assay [11] it was 122% (inactive); in [12], 80.5% (inactive); in assay [13] it was 80.9% (inactive). For the same molecule, the growth in assay [14] is 106% (inactive); in [15] it was 110% (inactive); in [16] it was 106% (inactive); in [17], 102% (inactive); in [18], 100% (inactive); in assay [19], 102% (inactive). Further, the growth in [20] is 101% (inactive).

On to `CCCCCCCCCCCC1CCCC(C)N1` (centres undefined), for which the growth was 71.4% (inactive) in assay [1]; 94.8% (inactive) in assay [2]; 127% (inactive) in assay [3]; 86.5% (inactive) in assay [4]; 87.9% (inactive) in [5]; 15.8% (inactive) in [6]. Further, the growth in [7] was -8.02% (active); in assay [8], 97.2% (inactive); in assay [9] it was 67.3% (inactive); in assay [10] it was -33% (active); in [11], 92.4% (inactive); in [12], 6.23% (active). Also, the growth was 72% (inactive) in assay [14]; 77.7% (inactive) in assay [15]; 73.5% (inactive) in assay [16]; 100% (inactive) in assay [17]; 97.5% (inactive) in assay [18]; 77.3% (inactive) in [19]. Moreover, the growth in [20] is 95.3% (inactive).

For `COC1=C(C)C(=O)C2=C(C1=O)C(CO)N1C(C#N)C3CC4C(C1C2N1CCOC41)N3C` (centres undefined), the growth was -45.1% (active) in [1]; -14.5% (active) in assay [2]; -23.7% (active) in assay [3]; -42% (active) in assay [4]; -14.9% (active) in assay [5]; -83.2% (active) in assay [7]. For the same molecule, the growth is -3.64% (active) in assay [8]; -21.9% (active) in [9]; -74.5% (active) in [10]; 1.67% (active) in [11]; -45.3% (active) in assay [12]; -97.4% (active) in assay [13]. The growth in [14] is -11.9% (active); in [15], -88.9% (active); in assay [16], -13.6% (active); in assay [17], -29.7% (active); in assay [18], -60.3% (active); in assay [19], 2.61% (active). In assay [20], the growth was -85.9% (active).

For `CC[C@@]1(O)C(=O)OCc2c1cc1n(c2=O)Cc2cc3ccccc3nc2-1`, the growth was -26.7% (active) in [1]; -54% (active) in assay [2]; -19.4% (active) in [3]; -10.3% (active) in assay [4]; -25.8% (active) in [5]; -49% (active) in [7]. In addition, the growth was -21.1% (active) in assay [8]; -18.5% (active) in [9]; -38% (active) in assay [10]; -31.9% (active) in assay [11]; 0.554% (active) in assay [12]; -59.5% (active) in assay [13]. For the same molecule, the growth in [14] is 28.6% (inactive); in assay [15], 6.33% (active); in [16], 2.82% (active); in [17], -14.4% (active); in assay [18], -46.4% (active); in assay [19], -17.8% (active). Besides, in assay [20], the growth is -39% (active).

Consider `CC1=C2C(=O)[C@H]3[C@@H](CC=C4C[C@@H](O)CC[C@@]43C)[C@@H]2CC[C@]12O[C@@H]1C[C@H](C)CN[C@H]1[C@H]2C`, for which the growth in assay [1] was 106% (inactive); in [2], 95.3% (inactive); in assay [3], 86.4% (inactive); in assay [4], 50.9% (inactive); in assay [5], 100% (inactive); in [8], 89.7% (inactive). Further, the growth in assay [9] was 127% (inactive); in assay [10], 103% (inactive); in [11] it was 151% (inactive); in [12], 154% (inactive); in assay [13] it was 84.6% (inactive); in assay [14] it was 105% (inactive). Also, the growth in [15] was 98.8% (inactive); in assay [16], 105% (inactive); in assay [17], 93.3% (inactive); in assay [18], 101% (inactive); in assay [19], 104% (inactive); in [20] it was 92.9% (inactive).
